Consider two molecules from PubChem BioAssay (EPA / NIEHS).

Read-out in experiment [1]: C-C motif chemokine 2 (Homo sapiens) (UniProt P13500)
In words: BSK_KF3CT_MCP1: BioMAP Diversity Plus: KF3CT Assay for Monocyte Chemoattractant Protein 1 (MCP1/CCL2) Biomarker Activity (AID 2283073). As to conditions: primary human keratinocytes with fibroblasts; actives raise or lower the signal. The gist of the method:
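Human keratinocyte–foreskin fibroblast co-culture; MCP-1 measured by ELISA 24 h after dosing. Bidirectional fit vs DMSO; cytotoxicity tracked by SRB total protein in parallel cultures.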

Read-out in experiment [2]: Matrix Metallopeptidase 9 (MMP9), MMP9 (gene 4318)
In words: BSK_KF3CT_MMP9: BioMAP Diversity Plus: KF3CT Assay for Matrix Metallopeptidase 9 (MMP9) Biomarker Activity (AID 2283074).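 For AC50: MMP9 protein level quantified by ELISA in the co-culture.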 Conditions: primary human keratinocytes with fibroblasts; actives raise or lower the signal. The method, boiled down:
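ELISA read-out of MMP-9 at 24 h post-dosing in a co-culture of human skin keratinocytes and foreskin fibroblasts. Gain or loss of signal was fitted in both directions against DMSO.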

Read-out in experiment [3]: urokinase plasminogen activator (uPA), PLAU (gene 5328)
In words: BSK_KF3CT_uPA: BioMAP Diversity Plus: KF3CT Assay for urokinase plasminogen activator (uPA) Biomarker Activity (AID 2283075). As to conditions: primary human keratinocytes with fibroblasts; actives raise or lower the signal. The method, boiled down: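 Skin co-culture (keratinocytes + foreskin fibroblasts), human primary; 24 h post-dose; uPA by ELISA; gain/loss fit vs DMSO baseline.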

Read-out in experiment [4]: CD40, CD40 (gene 958)
In words: BSK_LPS_CD40: BioMAP Diversity Plus: LPS Assay for CD40 Biomarker Activity (AID 2283076). Conditions: primary human HUVEC with PBMC; actives raise or lower the signal. The method, boiled down:
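HUVEC plus PBMC co-culture stimulated with LPS; CD40 quantified by ELISA 24 h after compound dosing. Fitting was bidirectional relative to DMSO. SRB staining of parallel cultures flagged overt cytotoxicity.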

Read-out in experiment [5]: E-selectin (Homo sapiens) (UniProt P16581)
Nature of the experiment: BSK_LPS_Eselectin: BioMAP Diversity Plus: LPS Assay for Eselectin Biomarker Activity (AID 2283077). Conditions: primary human HUVEC with PBMC; actives raise or lower the signal. The gist of the method: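 Human umbilical vein endothelial cells co-cultured with PBMC under LPS stimulation; cell-surface E-selectin measured by ELISA 24 h after dosing. Change in either direction versus DMSO, with SRB total-protein staining in parallel cultures for cytotoxicity.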

Read-out in experiment [6]: Interleukin-8 (IL8), CXCL8 (gene 3576)
In words: BSK_LPS_IL8: BioMAP Diversity Plus: LPS Assay for Interleukin-8 (IL8) Biomarker Activity (AID 2283078). Conditions: primary human HUVEC with PBMC; actives raise or lower the signal. The method, boiled down: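 Human umbilical vein endothelial cells co-cultured with PBMC, LPS-stimulated, exposed to compound for 24 h. IL-8 quantified by ELISA; fitted in both directions against DMSO, with SRB total-protein staining of parallel cultures for cytotoxicity.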

A short description of experiment [7]: BSK_LPS_SRB: Viability Assessment in the BioMAP Diversity Plus: LPS Assay (AID 2283079).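 Note: total protein by sulforhodamine B absorbance as a cytotoxicity measure; measured one day after compound addition.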 As to conditions: primary human HUVEC with PBMC. The method, boiled down:
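Co-culture of human umbilical vein endothelial cells and PBMC, read 24 h after dosing. Total protein by 0.1% SRB staining after 10% TCA fixation, absorbance at 560 nm; bidirectional fit against DMSO.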

Read-out in experiment [8]: Interleukin-1 alpha (IL1a), IL1A (gene 3552)
In words: BSK_LPS_IL1a: BioMAP Diversity Plus: LPS Assay for Interleukin-1 alpha (IL1a) Biomarker Activity (AID 2283080). Conditions: primary human HUVEC with PBMC; actives raise or lower the signal. The gist of the method: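 Human umbilical vein endothelial cells co-cultured with PBMC and stimulated with LPS; IL-1a measured by ELISA 24 h after dosing. Bidirectional fitting against DMSO; cytotoxicity checked by SRB staining in parallel cultures.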

Read-out in experiment [9]: Monocyte Chemoattractant Protein-1 (MCP1), CCL2 (gene 6347)
Nature of the experiment: BSK_LPS_MCP1: BioMAP Diversity Plus: LPS Assay for Monocyte Chemoattractant Protein-1 (MCP1) Biomarker Activity (AID 2283081). Conditions: primary human HUVEC with PBMC; actives raise or lower the signal. The method, boiled down:
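Human umbilical vein endothelial cells co-cultured with PBMC, LPS-stimulated; secreted MCP-1 measured by ELISA 24 h after compound addition. Bidirectional curve fitting against DMSO baseline; SRB total-protein staining in parallel cultures for cytotoxicity.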

Experiment [10] can be described thus: BSK_LPS_PGE2: BioMAP Diversity Plus: LPS Assay for Prostaglandin E2 (PGE2) Biomarker Activity (AID 2283082). Conditions: primary human HUVEC with PBMC; actives raise or lower the signal. The gist of the method: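 Compounds were added to the LPS co-culture of endothelium and PBMC, and PGE2 was measured by ELISA after 24 h. Responses in either direction were fitted with DMSO as baseline.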

Read-out in experiment [11]: Macrophage colony-stimulating factor (MCSF), CSF1 (gene 1435)
In words: BSK_LPS_MCSF: BioMAP Diversity Plus: LPS Assay for Macrophage colony-stimulating factor (MCSF) Biomarker Activity (AID 2283083). Conditions: primary human HUVEC with PBMC; actives raise or lower the signal. The method, boiled down: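 HUVEC–PBMC co-culture, M-CSF measured by ELISA 24 h after chemical dosing. Fitted in both directions relative to DMSO as negative control; overt cytotoxicity assessed by SRB total-protein staining in parallel cultures.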

Read-out in experiment [12]: Tissue Factor, F3 (gene 2152)
Nature of the experiment: BSK_LPS_TissueFactor: BioMAP Diversity Plus: LPS Assay for Tissue Factor Biomarker Activity (AID 2283084). Conditions: primary human HUVEC with PBMC; actives raise or lower the signal. The method, boiled down:
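Human umbilical vein endothelial cells co-cultured with PBMC were dosed with compound. Cell-surface CD142 was measured by ELISA 24 h later. Activity was fitted bidirectionally against DMSO, with SRB total-protein staining in parallel cultures for cytotoxicity.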

Read-out in experiment [13]: Tumor necrosis factor (Homo sapiens) (UniProt P01375)
In words: BSK_LPS_TNFa: BioMAP Diversity Plus: LPS Assay for Tumour Necrosis Factor alpha (TNFa) Biomarker Activity (AID 2283085). Conditions: primary human HUVEC with PBMC; actives raise or lower the signal. The gist of the method:
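Cells (umbilical vein endothelium plus peripheral blood mononuclear cells) were dosed with chemical, incubated 24 h, then TNFa was quantified by ELISA; values derive from bidirectional fitting with DMSO as baseline.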

Read-out in experiment [14]: Vascular cell adhesion molecule 1 (VCAM1), VCAM1 (gene 7412)
In words: BSK_LPS_VCAM1: BioMAP Diversity Plus: LPS Assay for Vascular cell adhesion molecule 1 (VCAM1) Biomarker Activity (AID 2283086). As to conditions: primary human HUVEC with PBMC; actives raise or lower the signal. The method, boiled down: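 Cells are dosed in an LPS-stimulated endothelial/mononuclear co-culture and, after 24 h, VCAM-1 is quantified by ELISA. Activity in either direction is fitted relative to the DMSO negative control.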

Read-out in experiment [15]: CD40, CD40 (gene 958)
In words: BSK_SAg_CD40: BioMAP Diversity Plus: SAg Assay for CD40 Biomarker Activity (AID 2283088). As to conditions: primary human HUVEC with PBMC; actives raise or lower the signal. The method, boiled down:
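HUVEC plus PBMC co-culture, superantigen-activated, with CD40 read by ELISA 24 h after dosing. Curves fitted in both directions against DMSO. Overt cytotoxicity checked by parallel SRB total-protein staining.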

Read-out in a further experiment: CD69, CD69 (gene 969)
In words: BSK_SAg_CD69: BioMAP Diversity Plus: SAg Assay for CD69 Biomarker Activity (AID 2283089).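 For AC50: cell surface CD69 protein quantified by ELISA with fluorescence detection.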 As to conditions: primary human HUVEC with PBMC; actives raise or lower the signal. The gist of the method:
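Values derive from bidirectional fitting relative to DMSO vehicle. Cells: umbilical vein endothelium plus peripheral blood mononuclear cells, treated 24 h before fluorescent ELISA for CD69.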

Read-out in experiment [16]: Monocyte Chemoattractant Protein-1 (MCP1), CCL2 (gene 6347)
In words: BSK_SAg_MCP1: BioMAP Diversity Plus: SAg Assay for Monocyte Chemoattractant Protein-1 (MCP1) Biomarker Activity (AID 2283090). As to conditions: primary human HUVEC with PBMC; actives raise or lower the signal. The method, boiled down:
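Values derive from bidirectional fitting of ELISA-measured MCP1 against DMSO controls. Readings were taken 24 h after dosing human vascular endothelial cells co-cultured with peripheral blood mononuclear cells under superantigen stimulation.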

Read-out in experiment [17]: E-selectin (Homo sapiens) (UniProt P16581)
In words: BSK_SAg_Eselectin: BioMAP Diversity Plus: SAg Assay for Eselectin Biomarker Activity (AID 2283091). Conditions: primary human HUVEC with PBMC; actives raise or lower the signal. The method, boiled down:
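Human umbilical vein endothelial cells co-cultured with peripheral blood mononuclear cells, SAg system. E-selectin is measured by ELISA 24 h after dosing and fitted bidirectionally against DMSO. Cytotoxicity is checked by SRB staining of parallel cultures.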

Read-out in experiment [18]: Transforming growth factor beta 1 (TGFb1), TGFB1 (gene 7040)
In words: BSK_KF3CT_TGFb1: BioMAP Diversity Plus: KF3CT Assay for Transforming growth factor beta 1 (TGFb1) Biomarker Activity (AID 2283072). Conditions: primary human keratinocytes with fibroblasts; actives raise or lower the signal. The gist of the method: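 KF3CT co-culture (keratinocytes + fibroblasts), 24 h exposure → TGF-b1 ELISA → bidirectional fit, DMSO = baseline. Parallel SRB total-protein staining (0.1% SRB, 10% TCA fixation, 560 nm) for cytotoxicity.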

More than one record can exist for a structure, and the calls need not agree. Active and inactive are the calls of the source. Rule for the calls: active = hit-call score of the fitted dose curve at least 0.9, where 1 is the maximum; inactive = score below 0.9.

Tumor necrosis factor (Homo sapiens), sequence (P01375 whole entry, looked up): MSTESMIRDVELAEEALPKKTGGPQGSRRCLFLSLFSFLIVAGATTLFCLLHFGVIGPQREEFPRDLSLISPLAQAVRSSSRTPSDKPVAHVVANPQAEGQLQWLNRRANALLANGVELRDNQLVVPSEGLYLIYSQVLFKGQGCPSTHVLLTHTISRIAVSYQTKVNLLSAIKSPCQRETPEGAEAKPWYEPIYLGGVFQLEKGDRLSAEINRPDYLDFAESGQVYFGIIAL
E-selectin (Homo sapiens), sequence (P16581 whole entry, looked up): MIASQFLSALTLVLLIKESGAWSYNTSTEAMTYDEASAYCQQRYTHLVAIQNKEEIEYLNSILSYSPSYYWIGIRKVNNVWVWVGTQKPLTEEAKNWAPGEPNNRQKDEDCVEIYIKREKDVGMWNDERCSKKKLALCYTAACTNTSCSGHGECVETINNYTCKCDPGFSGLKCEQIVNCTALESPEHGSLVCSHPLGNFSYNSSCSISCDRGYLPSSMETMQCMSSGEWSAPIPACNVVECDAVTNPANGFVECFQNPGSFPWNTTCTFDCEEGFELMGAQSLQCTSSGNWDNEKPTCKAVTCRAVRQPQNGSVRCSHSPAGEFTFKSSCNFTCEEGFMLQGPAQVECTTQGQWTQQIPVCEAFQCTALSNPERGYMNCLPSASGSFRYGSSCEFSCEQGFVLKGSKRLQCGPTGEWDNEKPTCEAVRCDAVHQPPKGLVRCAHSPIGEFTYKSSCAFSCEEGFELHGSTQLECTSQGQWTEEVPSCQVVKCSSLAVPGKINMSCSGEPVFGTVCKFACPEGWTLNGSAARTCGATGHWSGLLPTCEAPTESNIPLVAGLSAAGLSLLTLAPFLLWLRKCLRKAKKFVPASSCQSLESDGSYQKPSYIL

As for `c1ccc(OCCOc2ccccc2)cc1`, the outcome was “inactive” in experiment [1]; “inactive” in experiment [2]; “inactive” in experiment [3]; “inactive” with CD40, CD40 (gene 958) [4]; “inactive” in [5]; “inactive” in experiment [6]. In addition, the result in experiment [7], in experiment [8], in experiment [9], in experiment [10], in experiment [11] and in [12] was inactive. The outcome was “inactive” in experiment [13]; “inactive” in experiment [14]; “inactive” with CD40, CD40 (gene 958) [15]; “inactive” with CD69, CD69 (gene 969); “inactive” in [16]; “inactive” in [17]. Further, the AC50 – broadly, the midpoint of the concentration-response curve, whichever way the signal moves – in experiment [12] is 5.17 µM (active).

`C=C1CC/C=C(\C)CC[C@@H]2[C@@H]1CC2(C)C`: the AC50 in experiment [18] is 20 µM (active); in experiment [1], 4.87 µM (active); in [2] it was 20 µM (active); in [3], 34.5 µM (active); with CD40, CD40 (gene 958) [4], 30.5 µM (active); in experiment [5], 21.2 µM (active). Besides, the AC50 in [7] was 36.3 µM (active); in experiment [8], 31.8 µM (active); in [10], 3.97 µM (active); in [11] it was 31.6 µM (active); in experiment [12], 5.05 µM (active); in experiment [14], 29.4 µM (active). The AC50 with CD40, CD40 (gene 958) [15] was 31.7 µM (active); in the experiment with CD69, CD69 (gene 969), 32.8 µM (active); in experiment [16], 34.4 µM (active); in [17] it was 20 µM (active). In addition, the result in [6], in experiment [9] and in [13] was inactive.
